MCF10A rerep – induces DNA re-replication in MCF 10a normal breast cells | MCF 10A DNA re-replication, Hoechst nuclear intensity, 48 h | hit rate 2.9% among 350,000 | Potency, µM (series often up to 46.1 µM), without a hit: at the top dose activity, positive = re-replication, usual class: activators | AID 624296; further: % of control where 0% means no effect; nearly all actives have a fitted effect of over 50% in size
KB-3-1 tox – KB-3-1 parental cell cytotoxicity. KB-3-1 viability, CellTiter-Glo ATP luminescence, 72 h. Potency, µM (series often up to 46.1 µM), most hits filed as cytotoxic. hit rate 1.4% among 400,000. AID 1347075; further: on the % scale 0 is the no-effect control and ±100 the full control effect; nearly all actives have a fitted effect of over 60% in size
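Cells are dispensed, compounds pinned in, plates held at 37 °C for 72 h, then CellTiter-Glo is added and luminescence read after 10 minutes. Cell line: parental KB-3-1 in phenol-red-free DMEM, 10% FBS.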
KB-V1 MDR tox – KB-V1 MDR subline cytotoxicity | AID 1347076 | KB-V1 MDR cells viability, CellTiter-Glo, 72 h | hit rate 3.4% among 400,000 | Potency, µM (titrated, usually from 46.1 µM), most hits filed as cytotoxic; further: on the % scale 0 is the no-effect control and ±100 the full control effect; nearly all actives have a fitted effect of over 60% in size
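Following 72 h at 37 degrees C with compound, KB-V1 cell viability was read by CellTiter-Glo luminescence, medium being phenol-red-free DMEM plus 10% FBS; concentration-response parameters came from normalized, curve-fitted qHTS data.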
PINK1 modulator – modulators of PINK1 expression. PINK1 immunofluorescence, high-content cytometry, 24 h. Potency, µM (titrated, usually from 76.6 µM), without a hit: at the highest dose activation (PINK1 increase), most hits filed as activators. AID 624263. hit rate 0.2% among 410,000; active means well fitted activation curve with a large enough effect; inconclusive means small, poorly fitted or top-dose-only effect; cell line not stated here; further: % of control where 0% means no effect; nearly all actives have a fitted effect of over 65% in size
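Decision-based qHTS: stable cells, 24 h exposure to five compound concentrations, CCCP as control. Fixed cells stained for PINK1 plus nuclear, mitochondrial and cell markers, cytometer read.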
SW480 rerep – inducers of DNA re-replication in SW480 colon cancer cells | hit rate 1.8% among 340,000 | SW480 DNA re-replication, Hoechst DNA content imaging, 48 h | Potency, µM (doses to about 46.1 µM), for inactives: top-dose re-replication activation, hits mostly activators; further: % of control where 0% means no effect; nearly all actives have a fitted effect of over 55% in size
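Treated cells incubate 48 hr (37 C, 5% CO2), are stained 40 min with Hoechst, and nuclear fluorescence is enumerated; a rise in nuclei with high DNA signal marks re-replication.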
An asterisk follows results filed as active. Only some compounds are listed: those with a hit (about 6.7% of all), similar ones and a draw of the others. Unless noted, the call rests on the fitted dose curve; in most records, active means well fitted curve in the direction sought with a large enough effect; inconclusive means small, poorly fitted or top-dose-only effect, or another doubt; inactive means no such curve, though single readings can be large; an effect the other way counts as inactive or inconclusive. Potency means the concentration at half of the fitted maximal effect.

What do the screens show for `CC(C)C[C@H](NC(=O)c1nc[nH]c1C(=O)NCCCCCNC(=O)OC(C)(C)C)C(=O)OC(C)(C)C`?
MCF10A rerep: 14%; KB-3-1 tox: inconclusive; KB-V1 MDR tox: inconclusive; PINK1 modulator: 22%; SW480 rerep: inconclusive

Results for Cc1ccc(-n2ncc(C(=O)NC3CCCCC3)c2C2CCN(C(=O)OC(C)(C)C)CC2)cc1 ?
KB-3-1 tox: inactive; KB-V1 MDR tox: inactive; PINK1 modulator: 1%

How did C[C@H](CO)N1C[C@H](C)[C@H](CN(C)Cc2ccncc2)Oc2ccc(NC(=O)Nc3ccc(C(F)(F)F)cc3)cc2CC1=O do in these assays?
MCF10A rerep: inconclusive; KB-3-1 tox: 6.5µM*; KB-V1 MDR tox: inactive; PINK1 modulator: 23%; SW480 rerep: inconclusive

What do the screens show for `CC(O)c1nc2ccccc2[nH]1` (configuration not stated)?
KB-3-1 tox: inactive; KB-V1 MDR tox: inactive

How did Cc1ccc(-c2cc(C(=O)N/N=C/c3c[nH]c4ccccc34)n[nH]2)o1 do in these assays?
MCF10A rerep: 6%; KB-3-1 tox: inactive; KB-V1 MDR tox: inactive; PINK1 modulator: 1%; SW480 rerep: 3.7µM*

What do the screens show for `CC(=O)c1cccc(NC(=O)c2ccccc2N(Cc2ccccc2)S(C)(=O)=O)c1`?
MCF10A rerep: 2.3µM*; KB-3-1 tox: inactive; KB-V1 MDR tox: inactive; PINK1 modulator: 1%; SW480 rerep: -19%

Results for COc1ccccc1CCNc1ncnc2c1nnn2C ?
PINK1 modulator: 18%

How did Cc1ccccc1CNC(=O)C(=O)NCCC1CCCCN1S(=O)(=O)c1ccccc1 (configuration not stated) do in these assays?
MCF10A rerep: 15%; KB-3-1 tox: inconclusive; KB-V1 MDR tox: 6.5µM*; PINK1 modulator: -3%; SW480 rerep: 0%

What do the screens show for `Cc1noc(C)c1COc1ccccc1C(=O)N1CCN(S(=O)(=O)c2ccccc2C#N)CC1`?
MCF10A rerep: 4%; KB-3-1 tox: inactive; KB-V1 MDR tox: 15µM*; PINK1 modulator: -1%; SW480 rerep: -5%

What do the screens show for `Cc1nc2sccn2c(=O)c1CCN1CCC(=C(c2ccc(F)cc2)c2ccc(F)cc2)CC1`?
MCF10A rerep: 2.1µM*; KB-3-1 tox: inactive; KB-V1 MDR tox: inconclusive; PINK1 modulator: -1%; SW480 rerep: inconclusive

Results for COC(=O)c1ccc(NC(=O)c2cccc(N3C(=O)C4C5C=CC(C6CC56)C4C3=O)c2)cc1 (configuration not stated) ?
MCF10A rerep: 16µM*; KB-3-1 tox: inconclusive; KB-V1 MDR tox: inconclusive; PINK1 modulator: 1%; SW480 rerep: -2%

How did COc1ccc(-n2c3c(cc(-c4nc(-c5ccc(C)cc5)cs4)c2=O)C(=O)CC(C)(C)C3)cc1 do in these assays?
KB-3-1 tox: inactive; KB-V1 MDR tox: inactive; PINK1 modulator: 0%

How did Cc1nc2c(OCC(=O)c3ccc(F)cc3)cccn2c1N(C)Cc1cccs1 do in these assays?
KB-3-1 tox: inactive; KB-V1 MDR tox: inactive; PINK1 modulator: -1%

Results for Cc1ccc(N2C(=O)CN(Cc3sccc3C)C2=S)cc1C ?
MCF10A rerep: inconclusive; KB-3-1 tox: inconclusive; KB-V1 MDR tox: 16µM*; PINK1 modulator: 13%; SW480 rerep: 0%

How did CCN(CC)CCNc1ccc(CO)c2oc3cc(Cl)ccc3c(=O)c12 do in these assays?
KB-3-1 tox: inconclusive; KB-V1 MDR tox: inconclusive; PINK1 modulator: -1%

How did CN(C)c1nccc(N(Cc2ccccc2)Cc2ccccc2)c1C#N do in these assays?
MCF10A rerep: inconclusive; KB-3-1 tox: inconclusive; KB-V1 MDR tox: 13µM*; PINK1 modulator: 13%; SW480 rerep: -3%

How did O=C(CSc1nc2ncc(Br)cc2[nH]1)Nc1ccccc1-c1ccccc1 do in these assays?
MCF10A rerep: 26µM*; KB-3-1 tox: inactive; KB-V1 MDR tox: inconclusive; PINK1 modulator: inconclusive; SW480 rerep: 26%

How did COc1ccc(S(=O)(=O)NNC(=O)Nc2ccc(C)cc2C)c(OC)c1 do in these assays?
MCF10A rerep: -1%; KB-3-1 tox: inconclusive; KB-V1 MDR tox: inactive; PINK1 modulator: 0%; SW480 rerep: -9%

Screening data as filed in PubChem.
